This passage reports Potency results from PubChem BioAssay (Tox21).

The target in this assay is KiSS-1 receptor (Homo sapiens) (UniProt Q969F8). Nature of the assay: Human kisspeptin (KISS1R) small molecule agonists, calcium flux assay in KISS1R-HEK293 cells (AID 1920064). Summed up:
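Kinetic calcium assay, 1 s sampling over 3 min at Ex/Em 480/540, in HEK293 cells engineered with human KISS1R; compounds delivered in DMSO after 1 h dye loading.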
(Calcium flux is commonly read through the fluorescence of an indicator in the cells.)

Active and inactive are the calls of the source. Where a call stands in place of a potency, no number is given. The call rests on the fitted dose curve; in most records, active means well fitted activation curve with a large enough effect in the repeat runs; inconclusive means weak or mixed curves; inactive means flat fitted curve, though single readings scatter.

Chain of KiSS-1 receptor (Homo sapiens) (Q969F8 whole entry, looked up): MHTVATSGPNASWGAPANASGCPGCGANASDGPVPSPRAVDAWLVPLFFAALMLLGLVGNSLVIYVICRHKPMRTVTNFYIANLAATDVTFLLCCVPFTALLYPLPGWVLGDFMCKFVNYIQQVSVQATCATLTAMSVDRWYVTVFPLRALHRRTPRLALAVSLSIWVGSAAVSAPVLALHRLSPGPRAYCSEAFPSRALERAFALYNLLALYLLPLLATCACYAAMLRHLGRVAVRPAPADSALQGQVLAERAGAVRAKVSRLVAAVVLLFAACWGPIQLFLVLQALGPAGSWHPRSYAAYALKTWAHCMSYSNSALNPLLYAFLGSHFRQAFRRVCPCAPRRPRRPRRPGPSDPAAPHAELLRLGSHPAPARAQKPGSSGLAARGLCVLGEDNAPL

`O=C(O)c1ccc2c(c1)C(=O)OC2=O`: the Potency result is “inactive”.
Next, `CC(O)CC(C)(C)O` (configuration not stated): “inactive”.
On to `CCN(CC)C(=O)c1cccc(C)c1`, for which the Potency entry is “inactive”.
Next, `NS(=O)(=O)c1cc(C(=O)O)c(NCc2ccco2)cc1Cl`: “inactive”; `Cc1ccc(Cl)cc1`: “inactive”.
Next, `COc1cc2c(c(OC)c1OC)-c1ccc(OC)c(=O)cc1[C@@H](NC(C)=O)CC2`: “inactive”.
Then `C[C@]12C[C@H](O)[C@H]3[C@@H](CCC4=CC(=O)CC[C@@]43C)[C@@H]1CC[C@@H]2C(=O)CO`, with “inactive”; and `CCO[Si](CCC#N)(OCC)OCC`, with “inactive”.
For `CCOC(=O)C1OC1c1ccccc1` (configuration not stated), the Potency result is “inactive”.
Then `CCN(CC)C(=S)SSC(=S)N(CC)CC`, with “inactive”.
Then `CCCC(CCC)C(=O)O`, with “inactive”.
For the compound `CS(=O)(=O)c1ccc([C@@H](O)[C@@H](CO)NC(=O)C(Cl)Cl)cc1`, the Potency result is “inactive”.
Next, `Cn1cc[nH]c1=S`: “inactive”; `CC/C(C)=N/O`: “inactive”; `CCn1cc(C(=O)O)c(=O)c2ccc(C)nc21`: “inactive”.
`Oc1c(Cl)cc(Cl)c(Cl)c1Cc1c(O)c(Cl)cc(Cl)c1Cl`: the Potency entry was “inactive”.
Next, `Brc1ccc(Br)c(Br)c1`: “inactive”; `C/C=C/c1ccc(OC)cc1`: “inactive”; `C=Cc1cccc(C)c1`: “inactive”.
Then `COC(C)COC(C)COC(C)CO` (configuration not stated), with “inactive”; and `CN1C(C(=O)Nc2ccccn2)=C(O)c2ccccc2S1(=O)=O`, with “inactive”.
Then `Cc1cccc(C)c1`, with “inactive”; and `OC(Cn1cncn1)(Cn1cncn1)c1ccc(F)cc1F`, with “inactive”.
On to `O=C(O)CS`, for which the Potency result is “inactive”.
Regarding `O=C(O)Cc1ccccc1Nc1c(Cl)cccc1Cl`, the Potency result was “inactive”.
Then `O=C(O)/C=C\C(=O)O`, with “inactive”.
Next, `COc1ccc(NC(C)=O)cc1N`: “inactive”; `CCC(=O)/C=C/C1C(C)=CCCC1(C)C` (configuration not stated): “inactive”.
Then `COc1ccc(Nc2ccccc2)c(C)c1`, with “inactive”; and `CC1=CC[C@H]2C[C@@H]1C2(C)C`, with “inactive”.
Take `NC1CCCCC1`: the Potency result is “inactive”.
With `NC(=O)/N=N/C(N)=O`, the Potency entry was “inactive”.
Next, `C=CC(C)(CCC=C(C)C)OC(C)=O` (configuration not stated): “inactive”; `O=C(C1CCCCC1)N1CC(=O)N2CCc3ccccc3C2C1` (configuration not stated): “inactive”; `NC(=O)c1cccnc1`: “inactive”.
Next, `COc1ccc(C)cc1N`: “inactive”; `O=S(=O)(O)c1ccc2nc(-c3ccccc3)[nH]c2c1`: “inactive”.
Then `CC(=O)CCC=C(C)C`, with “inactive”; and `NC(=O)c1ccccc1O`, with “inactive”; and `O=C=Nc1ccc(Cc2ccc(N=C=O)cc2)cc1`, with “inactive”.
As for `CC(C)=CCCC(C)CCO` (configuration not stated), the Potency result was “inactive”.
`OCCOCCOCCOCCO`: the Potency result is “inactive”.
Next, `C[N+](C)(C)CCCCCC[N+](C)(C)C`: “inactive”.
Turning to `CCCCCCCCCCCCN`, the Potency entry was “inactive”.
Next, `OCCc1ccccc1`: “inactive”; `CC(=O)c1ccccn1`: “inactive”.
As for `CCCCCCCCCCCCCC[N+](C)(C)C`, the Potency result was “inactive”.
Next, `Fc1ccc(Br)cc1`: “inactive”; `CCCCCC1C(=O)CCC1CC(=O)OC` (configuration not stated): “inactive”.
As for `CC(C)c1ccc(C(C)C)cc1`, the Potency entry is “inactive”.
Then `NC(=O)OCC(COC(N)=O)c1ccccc1`, with “inactive”; and `O=C(/C=C/C=C/c1ccc2c(c1)OCO2)N1CCCCC1`, with “inactive”.
On to `CCC(C)(O)CCCC(C)C` (configuration not stated), for which the Potency result is “inactive”.
With `O=C1C(N(CO)C(=O)NCO)N(CO)C(=O)N1CO` (configuration not stated), the Potency result was “inactive”.
Then `CC(O)COCC(C)O` (configuration not stated), with “inactive”.
Next, `C=CC[N+](C)(C)CC=C`: “inactive”.
Next, `O=C1O[C@H](CO)[C@@H](O)[C@H](O)[C@H]1O`: “inactive”.
